Source: publication PMC7862700, “An all-to-all approach to the identification of sequence-specific readers for epigenetic DNA modifications on cytosine”

How the values were obtained:
Assay in all cases: DAPPL (digital affinity profiling via proximity ligation, sequencing); 10 mM Tris-HCl pH 7.5, 50 mM NaCl, 1 mM DTT, 4% glycerol, room temperature, 30 min; GST-TFs on glutathione beads, 16-mer random dsDNA library, 0.1% formaldehyde crosslink after washing; high values mean tight binding
[1] = target: T1, FEV (Homo sapiens, UniProt Q99581 1-238); details: protein: recombinant; tags: N-terminal GST; dsDNA, one strand shown
T1 sequence: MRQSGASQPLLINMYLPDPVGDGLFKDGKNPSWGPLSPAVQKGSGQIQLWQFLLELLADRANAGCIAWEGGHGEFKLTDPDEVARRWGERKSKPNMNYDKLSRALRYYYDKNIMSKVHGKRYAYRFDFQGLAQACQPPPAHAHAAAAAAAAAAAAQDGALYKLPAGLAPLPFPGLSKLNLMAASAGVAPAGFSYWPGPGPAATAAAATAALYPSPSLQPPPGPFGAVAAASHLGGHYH
Method in brief: (§1)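 Pools were built from human transcription factors expressed in yeast as GST fusions, captured on glutathione beads and DNA-barcoded, along with a tag-only sample. Incubation with 200 nmole of a 16-mer random double-stranded DNA library lasted 30 min at room temperature in Tris/NaCl/DTT/glycerol buffer, and was followed by washing, 0.1% formaldehyde crosslinking, proximity ligation, PCR amplification and Illumina NextSeq500 sequencing. Binding signal is the quotient of each hexamer's read frequency for a factor and its frequency for the tag-only sample.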

[2] = target: ETV5 (Homo sapiens, UniProt P41161 1-510); details: protein: recombinant; tags: N-terminal GST; dsDNA, one strand shown
Method in brief: as §1

[3] = target: HSF1 (Homo sapiens, UniProt Q00613 1-529); details: protein: recombinant; tags: N-terminal GST; chain copies: 3; dsDNA, one strand shown
Method in brief: as §1

[4] = target: T2, SPIC (Homo sapiens, UniProt Q8N5J4 1-248); details: protein: recombinant; tags: N-terminal GST; dsDNA, one strand shown
T2 sequence: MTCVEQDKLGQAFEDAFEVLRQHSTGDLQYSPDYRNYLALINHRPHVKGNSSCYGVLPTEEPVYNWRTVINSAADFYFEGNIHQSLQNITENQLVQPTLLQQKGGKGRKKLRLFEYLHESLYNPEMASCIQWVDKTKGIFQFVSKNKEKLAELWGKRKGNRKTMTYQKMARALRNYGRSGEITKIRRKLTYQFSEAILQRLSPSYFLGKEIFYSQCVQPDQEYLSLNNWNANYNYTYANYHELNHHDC
Method in brief: as §1

[5] = target: ELF4 (Homo sapiens, UniProt Q99607 1-663); details: protein: recombinant; tags: N-terminal GST; dsDNA, one strand shown
Method in brief: as §1

[6] = target: T3, ELK4 (Homo sapiens, UniProt P28324-2 1-405); details: protein: recombinant; tags: N-terminal GST; dsDNA, one strand shown
T3 sequence: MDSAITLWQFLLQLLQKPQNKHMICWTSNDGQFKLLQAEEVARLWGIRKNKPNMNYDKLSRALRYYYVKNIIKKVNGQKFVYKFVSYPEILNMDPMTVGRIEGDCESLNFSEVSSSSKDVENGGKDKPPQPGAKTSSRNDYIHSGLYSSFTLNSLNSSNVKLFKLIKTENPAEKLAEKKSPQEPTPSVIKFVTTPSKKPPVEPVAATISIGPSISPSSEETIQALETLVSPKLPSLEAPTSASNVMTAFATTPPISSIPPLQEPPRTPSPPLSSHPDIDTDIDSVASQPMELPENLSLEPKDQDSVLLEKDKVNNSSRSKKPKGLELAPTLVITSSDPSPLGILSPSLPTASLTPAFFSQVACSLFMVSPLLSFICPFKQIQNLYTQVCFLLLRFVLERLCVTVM
Method in brief: as §1

[7] = target: T4, ETV2 (Homo sapiens, UniProt O00321 1-342); details: protein: recombinant; tags: N-terminal GST; dsDNA, one strand shown
T4 sequence: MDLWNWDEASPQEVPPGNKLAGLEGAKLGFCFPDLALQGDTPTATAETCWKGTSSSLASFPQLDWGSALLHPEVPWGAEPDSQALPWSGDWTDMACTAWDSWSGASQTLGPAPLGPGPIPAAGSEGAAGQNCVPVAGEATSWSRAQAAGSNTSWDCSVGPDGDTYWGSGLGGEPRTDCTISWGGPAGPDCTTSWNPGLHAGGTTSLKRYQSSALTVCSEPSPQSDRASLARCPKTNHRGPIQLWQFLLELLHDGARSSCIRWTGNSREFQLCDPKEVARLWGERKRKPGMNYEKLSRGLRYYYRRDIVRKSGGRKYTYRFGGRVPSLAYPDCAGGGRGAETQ
Method in brief: as §1

[8] = target: T5, ELF3 (Homo sapiens, UniProt P78545 1-371); details: protein: recombinant; tags: N-terminal GST; dsDNA, one strand shown
T5 sequence: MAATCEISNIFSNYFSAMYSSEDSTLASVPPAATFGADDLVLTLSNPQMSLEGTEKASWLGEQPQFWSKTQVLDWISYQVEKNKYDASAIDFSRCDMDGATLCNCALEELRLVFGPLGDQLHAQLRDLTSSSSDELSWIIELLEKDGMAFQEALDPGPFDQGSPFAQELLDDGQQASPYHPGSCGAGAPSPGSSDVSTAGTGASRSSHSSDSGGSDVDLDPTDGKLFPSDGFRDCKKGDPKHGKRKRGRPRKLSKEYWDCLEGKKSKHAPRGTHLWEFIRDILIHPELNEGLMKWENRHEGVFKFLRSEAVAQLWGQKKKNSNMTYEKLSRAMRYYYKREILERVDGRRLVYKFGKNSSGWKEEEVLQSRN
Method in brief: as §1

[9] = target: CRX (Homo sapiens, UniProt O43186 1-299); details: protein: recombinant; tags: N-terminal GST; dsDNA, one strand shown
Method in brief: as §1

[10] = target: ETV1 (Homo sapiens, UniProt P50549 1-477); details: protein: recombinant; tags: N-terminal GST; dsDNA, one strand shown
Method in brief: as §1

[11] = target: T6, ERF (Homo sapiens, UniProt P50548 1-548); details: protein: recombinant; tags: N-terminal GST; dsDNA, one strand shown
T6 sequence: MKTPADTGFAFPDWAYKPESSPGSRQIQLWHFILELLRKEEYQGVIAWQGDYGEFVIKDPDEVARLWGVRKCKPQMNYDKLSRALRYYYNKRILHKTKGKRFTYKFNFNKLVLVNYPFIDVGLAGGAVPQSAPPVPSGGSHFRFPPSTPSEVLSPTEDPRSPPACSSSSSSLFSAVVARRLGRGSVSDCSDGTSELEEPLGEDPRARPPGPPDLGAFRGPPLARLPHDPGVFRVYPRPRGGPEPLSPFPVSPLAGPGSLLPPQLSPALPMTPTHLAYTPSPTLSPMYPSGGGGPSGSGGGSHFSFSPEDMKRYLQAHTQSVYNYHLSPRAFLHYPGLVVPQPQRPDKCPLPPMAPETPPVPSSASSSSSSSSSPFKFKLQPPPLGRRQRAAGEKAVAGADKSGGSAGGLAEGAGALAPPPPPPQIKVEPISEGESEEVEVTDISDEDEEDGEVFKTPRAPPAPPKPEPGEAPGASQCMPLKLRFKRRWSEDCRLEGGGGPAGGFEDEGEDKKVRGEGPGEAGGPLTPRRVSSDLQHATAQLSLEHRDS
Method in brief: as §1

[12] = target: T7, ETV3L (Homo sapiens, UniProt Q6ZN32 1-361); details: protein: recombinant; tags: N-terminal GST; dsDNA, one strand shown
T7 sequence: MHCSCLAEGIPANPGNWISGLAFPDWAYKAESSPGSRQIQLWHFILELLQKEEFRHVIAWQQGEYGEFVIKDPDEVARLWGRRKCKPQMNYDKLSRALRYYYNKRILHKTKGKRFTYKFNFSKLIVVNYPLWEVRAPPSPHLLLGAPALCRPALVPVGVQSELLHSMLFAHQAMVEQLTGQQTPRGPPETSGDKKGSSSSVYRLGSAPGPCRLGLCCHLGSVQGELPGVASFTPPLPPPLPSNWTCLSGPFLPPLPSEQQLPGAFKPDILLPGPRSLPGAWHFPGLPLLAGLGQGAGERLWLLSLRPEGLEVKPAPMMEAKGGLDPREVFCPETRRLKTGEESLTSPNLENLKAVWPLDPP
Method in brief: as §1

[13] = target: T8, ETS2 (Homo sapiens, UniProt P15036 1-469); details: protein: recombinant; tags: N-terminal GST; dsDNA, one strand shown
T8 sequence: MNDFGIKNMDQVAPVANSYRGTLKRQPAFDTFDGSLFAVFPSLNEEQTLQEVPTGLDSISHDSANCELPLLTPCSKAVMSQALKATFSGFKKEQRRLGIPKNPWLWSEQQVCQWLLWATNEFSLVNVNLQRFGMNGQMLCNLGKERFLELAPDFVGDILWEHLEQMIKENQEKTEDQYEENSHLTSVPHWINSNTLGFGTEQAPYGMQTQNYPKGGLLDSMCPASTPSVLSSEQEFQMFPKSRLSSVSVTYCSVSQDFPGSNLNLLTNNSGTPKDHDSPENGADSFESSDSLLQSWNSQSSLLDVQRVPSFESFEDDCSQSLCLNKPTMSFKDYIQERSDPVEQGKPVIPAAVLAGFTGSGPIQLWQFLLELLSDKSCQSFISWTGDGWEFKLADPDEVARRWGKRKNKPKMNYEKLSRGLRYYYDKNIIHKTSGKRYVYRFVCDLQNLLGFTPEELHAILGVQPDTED
Method in brief: as §1

[14] = target: T9, SPDEF (Homo sapiens, UniProt O95238 1-335); details: protein: recombinant; tags: N-terminal GST; dsDNA, one strand shown
T9 sequence: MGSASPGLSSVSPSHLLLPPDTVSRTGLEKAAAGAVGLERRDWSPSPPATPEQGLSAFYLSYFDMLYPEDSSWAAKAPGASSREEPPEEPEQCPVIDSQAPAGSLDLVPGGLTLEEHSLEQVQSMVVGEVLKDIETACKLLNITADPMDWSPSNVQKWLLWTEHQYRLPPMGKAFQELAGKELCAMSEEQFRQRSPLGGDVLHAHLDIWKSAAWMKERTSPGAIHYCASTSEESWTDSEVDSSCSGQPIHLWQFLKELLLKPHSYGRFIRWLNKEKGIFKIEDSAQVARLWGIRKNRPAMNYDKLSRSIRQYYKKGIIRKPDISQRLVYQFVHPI
Method in brief: as §1

[15] = target: T10, ETV7 (Homo sapiens, UniProt Q9Y603 1-341); details: protein: recombinant; tags: N-terminal GST; dsDNA, one strand shown
T10 sequence: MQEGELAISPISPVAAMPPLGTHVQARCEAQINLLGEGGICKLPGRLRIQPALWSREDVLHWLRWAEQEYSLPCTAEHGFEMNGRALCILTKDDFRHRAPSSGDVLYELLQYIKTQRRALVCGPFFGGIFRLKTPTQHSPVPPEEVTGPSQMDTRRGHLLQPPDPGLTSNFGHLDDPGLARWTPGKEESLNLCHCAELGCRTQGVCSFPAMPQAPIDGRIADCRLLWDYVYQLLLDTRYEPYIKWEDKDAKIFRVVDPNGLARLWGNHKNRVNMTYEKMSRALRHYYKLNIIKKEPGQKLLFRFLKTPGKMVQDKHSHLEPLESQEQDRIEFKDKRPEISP
Method in brief: as §1

[16] = target: T11, ELF5 (Homo sapiens, UniProt Q9UKW6-2 1-255); details: protein: recombinant; tags: N-terminal GST; dsDNA, one strand shown
T11 sequence: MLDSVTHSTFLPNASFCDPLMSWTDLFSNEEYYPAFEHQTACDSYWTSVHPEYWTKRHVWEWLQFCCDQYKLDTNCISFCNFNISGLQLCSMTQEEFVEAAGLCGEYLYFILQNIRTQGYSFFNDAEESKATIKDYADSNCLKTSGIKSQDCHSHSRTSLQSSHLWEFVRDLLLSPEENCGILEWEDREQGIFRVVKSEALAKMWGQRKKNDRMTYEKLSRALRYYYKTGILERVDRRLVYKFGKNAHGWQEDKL
Method in brief: as §1

[17] = target: T12, ETV3 (Homo sapiens, UniProt P41162-2 1-143); details: protein: recombinant; tags: N-terminal GST; dsDNA, one strand shown
T12 sequence: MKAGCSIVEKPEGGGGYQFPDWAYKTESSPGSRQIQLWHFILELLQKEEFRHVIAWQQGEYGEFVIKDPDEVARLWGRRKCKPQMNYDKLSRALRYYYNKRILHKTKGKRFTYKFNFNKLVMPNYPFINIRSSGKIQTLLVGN
Method in brief: as §1

[18] = target: ETV6 (Homo sapiens, UniProt P41212 1-452); details: protein: recombinant; tags: N-terminal GST; dsDNA, one strand shown
Method in brief: as §1

HSF1, sequence (Q00613 whole entry): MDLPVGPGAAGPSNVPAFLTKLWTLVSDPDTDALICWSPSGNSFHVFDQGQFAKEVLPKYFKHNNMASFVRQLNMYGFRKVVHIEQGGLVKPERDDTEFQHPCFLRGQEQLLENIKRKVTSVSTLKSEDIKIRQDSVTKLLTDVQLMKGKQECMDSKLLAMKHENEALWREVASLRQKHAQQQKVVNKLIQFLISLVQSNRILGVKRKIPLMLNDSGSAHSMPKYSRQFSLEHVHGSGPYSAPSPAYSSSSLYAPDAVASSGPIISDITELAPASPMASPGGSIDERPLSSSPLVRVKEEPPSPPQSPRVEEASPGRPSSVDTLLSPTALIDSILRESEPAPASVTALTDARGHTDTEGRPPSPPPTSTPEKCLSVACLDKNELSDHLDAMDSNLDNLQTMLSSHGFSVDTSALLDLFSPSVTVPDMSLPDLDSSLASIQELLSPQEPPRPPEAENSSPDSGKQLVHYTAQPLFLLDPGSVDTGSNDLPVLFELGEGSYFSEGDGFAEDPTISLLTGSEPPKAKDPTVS
ETV6, sequence (P41212 whole entry): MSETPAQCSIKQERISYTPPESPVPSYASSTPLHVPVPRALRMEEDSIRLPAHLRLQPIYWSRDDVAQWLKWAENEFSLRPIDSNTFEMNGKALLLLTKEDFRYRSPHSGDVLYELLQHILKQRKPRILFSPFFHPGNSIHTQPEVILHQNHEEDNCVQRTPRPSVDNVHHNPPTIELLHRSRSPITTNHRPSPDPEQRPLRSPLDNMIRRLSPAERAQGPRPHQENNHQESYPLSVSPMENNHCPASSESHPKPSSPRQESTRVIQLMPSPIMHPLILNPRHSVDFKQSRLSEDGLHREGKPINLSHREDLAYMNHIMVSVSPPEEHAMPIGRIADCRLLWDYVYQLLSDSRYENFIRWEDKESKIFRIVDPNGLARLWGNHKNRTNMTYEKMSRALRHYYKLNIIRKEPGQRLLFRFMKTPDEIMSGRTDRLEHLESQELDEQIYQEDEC
ETV1, sequence (P50549 whole entry): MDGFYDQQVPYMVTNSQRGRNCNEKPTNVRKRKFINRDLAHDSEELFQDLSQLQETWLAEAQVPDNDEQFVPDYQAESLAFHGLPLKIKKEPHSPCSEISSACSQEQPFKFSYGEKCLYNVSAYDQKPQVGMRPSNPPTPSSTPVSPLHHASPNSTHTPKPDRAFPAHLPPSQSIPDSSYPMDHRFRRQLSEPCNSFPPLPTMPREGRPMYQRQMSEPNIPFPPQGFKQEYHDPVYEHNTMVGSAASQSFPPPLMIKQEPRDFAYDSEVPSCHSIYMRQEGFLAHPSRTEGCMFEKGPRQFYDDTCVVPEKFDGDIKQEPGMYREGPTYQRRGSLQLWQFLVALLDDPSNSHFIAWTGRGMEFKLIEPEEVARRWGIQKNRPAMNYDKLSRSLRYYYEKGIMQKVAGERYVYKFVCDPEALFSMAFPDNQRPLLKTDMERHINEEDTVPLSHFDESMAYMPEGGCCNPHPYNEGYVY
ETV5, sequence (P41161 whole entry): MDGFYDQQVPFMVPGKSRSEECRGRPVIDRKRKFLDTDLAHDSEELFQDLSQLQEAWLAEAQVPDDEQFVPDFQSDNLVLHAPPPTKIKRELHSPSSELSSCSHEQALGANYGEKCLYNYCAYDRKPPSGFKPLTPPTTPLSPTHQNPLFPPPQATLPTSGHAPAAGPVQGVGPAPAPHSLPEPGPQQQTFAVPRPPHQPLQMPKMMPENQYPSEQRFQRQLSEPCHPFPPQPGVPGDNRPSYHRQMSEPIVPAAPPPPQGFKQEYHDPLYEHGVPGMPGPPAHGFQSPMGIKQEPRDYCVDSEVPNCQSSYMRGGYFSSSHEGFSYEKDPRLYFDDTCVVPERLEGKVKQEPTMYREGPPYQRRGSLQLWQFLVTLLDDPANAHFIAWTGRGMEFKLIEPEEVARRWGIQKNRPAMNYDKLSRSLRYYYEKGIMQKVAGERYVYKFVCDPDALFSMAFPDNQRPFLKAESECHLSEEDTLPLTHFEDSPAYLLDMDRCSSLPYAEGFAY
ELF4, sequence (Q99607 whole entry): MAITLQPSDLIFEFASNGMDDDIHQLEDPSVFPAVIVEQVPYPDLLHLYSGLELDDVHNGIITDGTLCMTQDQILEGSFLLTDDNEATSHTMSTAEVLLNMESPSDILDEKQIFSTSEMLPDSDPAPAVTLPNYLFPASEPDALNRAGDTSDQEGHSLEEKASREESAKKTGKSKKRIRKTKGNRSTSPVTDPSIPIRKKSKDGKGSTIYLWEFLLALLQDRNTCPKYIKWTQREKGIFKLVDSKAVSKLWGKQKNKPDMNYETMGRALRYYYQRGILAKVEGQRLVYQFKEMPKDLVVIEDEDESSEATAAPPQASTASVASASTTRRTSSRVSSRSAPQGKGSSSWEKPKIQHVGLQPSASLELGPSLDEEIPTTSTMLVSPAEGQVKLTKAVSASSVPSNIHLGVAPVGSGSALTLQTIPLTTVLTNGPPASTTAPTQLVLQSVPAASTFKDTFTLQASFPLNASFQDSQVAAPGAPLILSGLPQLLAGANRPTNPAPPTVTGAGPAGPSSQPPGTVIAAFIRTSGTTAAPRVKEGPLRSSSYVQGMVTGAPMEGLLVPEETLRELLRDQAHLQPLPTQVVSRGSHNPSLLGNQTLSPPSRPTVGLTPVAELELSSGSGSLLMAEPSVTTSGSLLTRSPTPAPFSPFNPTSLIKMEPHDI
CRX, sequence (O43186 whole entry): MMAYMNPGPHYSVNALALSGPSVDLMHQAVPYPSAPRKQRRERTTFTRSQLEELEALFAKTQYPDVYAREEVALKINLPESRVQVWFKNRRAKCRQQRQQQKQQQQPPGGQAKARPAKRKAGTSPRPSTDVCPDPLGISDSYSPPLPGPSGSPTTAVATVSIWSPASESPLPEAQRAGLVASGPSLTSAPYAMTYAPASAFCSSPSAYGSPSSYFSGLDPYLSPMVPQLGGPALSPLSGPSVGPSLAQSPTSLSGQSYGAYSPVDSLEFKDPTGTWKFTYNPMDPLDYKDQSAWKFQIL

ACTTCA was tested, and the binding signal [1] was 1.38 fold enrichment (6-mer frequency, TF over GST control), the binding signal [2] was 1.42 fold enrichment (6-mer frequency, TF over GST control) and the binding signal [3] was 1.18 fold enrichment (6-mer frequency, TF over GST control). The binding signal [4] was 1.55 fold enrichment (6-mer frequency, TF over GST control), the binding signal [5] was 1.33 fold enrichment (6-mer frequency, TF over GST control) and the binding signal [6] was 1.56 fold enrichment (6-mer frequency, TF over GST control). The binding signal [7] was 1.37 fold enrichment (6-mer frequency, TF over GST control), the binding signal [8] was 1.44 fold enrichment (6-mer frequency, TF over GST control) and the binding signal [9] was 1.17 fold enrichment (6-mer frequency, TF over GST control). The binding signal [10] was 1.48 fold enrichment (6-mer frequency, TF over GST control), the binding signal [11] was 1.33 fold enrichment (6-mer frequency, TF over GST control) and the binding signal [12] was 1.4 fold enrichment (6-mer frequency, TF over GST control). The binding signal [13] was 1.42 fold enrichment (6-mer frequency, TF over GST control), the binding signal [14] was 1.37 fold enrichment (6-mer frequency, TF over GST control) and the binding signal [15] was 1.54 fold enrichment (6-mer frequency, TF over GST control). For the same sequence, the binding signal [16] was 1.4 fold enrichment (6-mer frequency, TF over GST control), the binding signal [17] was 1.29 fold enrichment (6-mer frequency, TF over GST control) and the binding signal [18] was 1.35 fold enrichment (6-mer frequency, TF over GST control).
